The text below walks through data of PubChem BioAssay (NCI).

Compounds without any hit were thinned out: in the full panel of roughly 83,000, 20% have a hit.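 In brief: 96-well plates, 48 h treatment, single concentration, percent growth endpoint.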 Activity calls are given as the source filed them. The calls were made as follows: active = growth percent below 10; inactive = the rest.

In one test the test system is EKVX NSCLC. Briefly: NCI-60 one-dose screen, 48 h (100 = growth as untreated, 0 = no growth, -100 = all killed). The note with it: 10 µM unless noted.
`O=C(Cn1cc(CN2C(=O)c3ccccc3S2(=O)=O)nn1)Nc1ccc([N+](=O)[O-])cc1Cl`: the growth was 103% (inactive).
Consider `Oc1ccc(Nc2nccc(-c3ccc4ccccc4c3)n2)cc1`, for which the growth is 58.1% (inactive).
As to `C[C@H](CCC(=O)O)[C@H]1CC[C@H]2[C@@H]3CC[C@@H]4/C(=C\c5ccco5)C(=O)/C(=C\c5ccco5)C[C@]4(C)[C@H]3CC[C@]12C`, the growth was 79.1% (inactive).
Still for that read-out and setting: then `CC[C@H](Nc1nc(N)nc(C)c1C#N)c1nc2cccc(NCc3ccc(C(=O)NO)cc3)c2c(=O)n1-c1ccccc1`, with 35.6% (inactive).
Same read-out and setting: then `Cc1nn(-c2ccccc2)c2nc(C)n(-c3ccc(Br)cc3)c(=O)c12`, with 32.1% (inactive); and `NCCN1CCN(c2nccc(-c3ccc4ccccc4c3)n2)CC1`, with 75.6% (inactive); and `CCCNc1nc(SC)nc(-c2cccc(N)c2)c1C#N`, with 82.6% (inactive).
Still for that read-out and setting: then `CN(C)CCOc1ccc(-c2nc3ccc(-c4nc5ccc(N6CCN(C)CC6)cc5[nH]4)cc3[nH]2)cc1`, with 83.6% (inactive); and `CN[C@@]12CC3(C=CC(=O)C=C3)O[C@]1(Cc1ccc(OC)cc1)N(C)C(=O)N2`, with 75.8% (inactive).
As to `COc1cc2cc(COc3nccc(-c4ccc(Cl)cc4)n3)c(=O)[nH]c2cc1OC`, the growth is 91% (inactive).
Same read-out and setting: the same measure for `CC[C@H](Nc1cc(C)nc(N)n1)c1nc2cccc(NCc3ccc(C(=O)NO)cc3)c2c(=O)n1-c1ccccc1`: 64.3% (inactive).
Regarding `C[C@@H]1CC[C@@H]2[C@@H]1[C@H](OC(=O)/C=C/c1ccccc1)[C@]1(C3CCCCC3)C[C@@H](OC(=O)CO)[C@@]2(C)O1`, the growth was 68.6% (inactive).

A further test relates to SN12C renal. The description is as above. The note with it: 10 µM unless noted.
With `Nc1cc2nc3ccccc3sc-2cc1=O`, the growth was 60.7% (inactive).
Same read-out and setting: the same measure for `Cc1noc(C)c1-c1cc(O)cc(C(O)c2ccccc2)c1` (stereo unspecified): 74.5% (inactive).
As for `CCCCCC(=O)N(CCCC)CCCC`, the growth is 96.3% (inactive).
Same read-out and setting: the same measure for `COc1ccc(/C=N\NC(=O)c2ccncc2)cc1O`: 96.7% (inactive); for `O=C(Cn1cc(CN2C(=O)c3ccccc3S2(=O)=O)nn1)Nc1ccc([N+](=O)[O-])cc1Cl`: 94.3% (inactive).
The same measure, in the same setting: then `Oc1ccc(Nc2nccc(-c3ccc4ccccc4c3)n2)cc1`, with 32.4% (inactive); and `O=C1C=CC(=O)c2c1nc1n2CCCC1`, with 74% (inactive); and `Cc1cc(Nc2nc(N3CCOCC3)nc3ccccc23)n[nH]1`, with 60.2% (inactive).
Same read-out and setting: then `Cc1ccc(C2CC3c4ccccc4C2C2CCCCN32)cc1` (stereo unspecified), with 90.3% (inactive); and `Cc1csc2ccc(Cl)cc12`, with 93.1% (inactive); and `O=S(=O)(Nc1ccc(F)c(Cl)c1)c1ccc(-c2cnc(C3CC3)o2)cc1`, with 49.9% (inactive).
Regarding `CC#Cc1nc2ccccc2c(=O)[nH]1`, the growth was 35.3% (inactive).
Take `C[C@H](CCC(=O)O)[C@H]1CC[C@H]2[C@@H]3CC[C@@H]4/C(=C\c5ccco5)C(=O)/C(=C\c5ccco5)C[C@]4(C)[C@H]3CC[C@]12C`: the growth was 56.3% (inactive).
The same measure, in the same setting: the same measure for `Cc1cc(Nc2nc(-c3cccnc3)nc3ccccc23)n[nH]1`: 58.9% (inactive); for `COc1cc(OC)c(/C=C/c2cc[n+](C)c3ccccc23)c(OC)c1`: 10.7% (inactive).
On the same count and under the same terms, the same measure for `CCCCCCCCCCCCCCCC[N+]1(CC)CCCC1`: -16.7% (active); for `CC(=O)OCC(=O)C1CCC=CC1OC(C)=O` (stereo unspecified): 99.4% (inactive); for `COC1C/C(=N\O)C2OC(c3ccccc3)OCC2O1` (stereo unspecified): 104% (inactive).
On the same count and under the same terms, the same measure for `CC[C@H](Nc1nc(N)nc(C)c1C#N)c1nc2cccc(NCc3ccc(C(=O)NO)cc3)c2c(=O)n1-c1ccccc1`: 11.4% (inactive); for `Cc1nn(-c2ccccc2)c2nc(C)n(-c3ccc(Br)cc3)c(=O)c12`: 48.6% (inactive).
For `Cc1ccc2c(NCCCN(C)C)c3c(C)nn(C)c3nc2c1`, the growth was 42.9% (inactive).
On the same count and under the same terms, the same measure for `NC(CC(=O)O)C(=O)OCc1ccccc1` (stereo unspecified): 105% (inactive); for `NCCN1CCN(c2nccc(-c3ccc4ccccc4c3)n2)CC1`: 52.1% (inactive).
Still for that read-out and setting: the same measure for `Nc1ccc(Nc2nccc(-c3ccc4ccccc4c3)n2)cc1`: 46.8% (inactive); for `CCCNc1nc(SC)nc(-c2cccc(N)c2)c1C#N`: 90.1% (inactive); for `CN(C)CCOc1ccc(-c2nc3ccc(-c4nc5ccc(N6CCN(C)CC6)cc5[nH]4)cc3[nH]2)cc1`: 63.5% (inactive).
Same read-out and setting: then `CCCCCCCCCCCCN1CCCC(C)C1` (stereo unspecified), with 95.9% (inactive); and `COc1ccc(-c2nc(Nc3cc(C)[nH]n3)c3ccccc3n2)cc1`, with 40.1% (inactive).
Turning to `CN[C@@]12CC3(C=CC(=O)C=C3)O[C@]1(Cc1ccc(OC)cc1)N(C)C(=O)N2`, the growth is 44% (inactive).
